A number with no mark means an inactive call. Records with an inconclusive call do not appear. Activity calls are given as the source filed them. Calls come from the whole dose curve.

The target of assay [1] is Acetylcholinesterase (Homo sapiens) (UniProt P22303). In words: Acetylcholinesterase (AChE) small molecule antagonists: colormetric cell-based qHTS assay (AID 1347395). Note: nearly all actives have a fitted effect of over 30% in size. Note: potency is the fitted concentration of half-maximal effect. A digest of the protocol: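 SH-SY5Y cells; cpd 30 min 37 C; + DTNB/acetylthiocholine, 90 min 37 C; colorimetric thiocholine read; qHTS.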
Sequence of Acetylcholinesterase (Homo sapiens) (P22303 whole entry, looked up): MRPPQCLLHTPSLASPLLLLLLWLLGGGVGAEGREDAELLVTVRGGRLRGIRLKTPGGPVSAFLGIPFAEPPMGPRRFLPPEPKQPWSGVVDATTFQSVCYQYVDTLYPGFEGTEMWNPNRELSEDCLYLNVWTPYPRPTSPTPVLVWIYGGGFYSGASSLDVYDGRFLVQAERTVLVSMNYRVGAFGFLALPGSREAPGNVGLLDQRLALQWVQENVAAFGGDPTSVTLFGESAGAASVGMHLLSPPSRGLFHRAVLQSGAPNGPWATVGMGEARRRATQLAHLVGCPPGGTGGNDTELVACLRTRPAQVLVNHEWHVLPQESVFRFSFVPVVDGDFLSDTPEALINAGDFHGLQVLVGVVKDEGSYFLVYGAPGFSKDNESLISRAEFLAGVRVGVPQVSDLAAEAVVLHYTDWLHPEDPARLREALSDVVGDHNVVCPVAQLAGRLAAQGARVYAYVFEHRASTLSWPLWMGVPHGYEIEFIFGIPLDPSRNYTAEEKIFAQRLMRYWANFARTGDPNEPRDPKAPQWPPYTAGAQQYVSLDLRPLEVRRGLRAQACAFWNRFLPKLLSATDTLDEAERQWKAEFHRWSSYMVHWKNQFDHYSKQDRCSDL
For assay [2] the target is unchanged. In words: Acetylcholinesterase (AChE) small molecule antagonists: enzyme-based qHTS assay (AID 1347397). Note: nearly all actives have a fitted effect of over 55% in size. To be noted: Potency: AChE enzyme activity inhibition; outcome: AChE enzyme activity inhibition. A digest of the protocol: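 First, recombinant human AChE (50 mU/mL as dispensed) received test compound or DMSO. Second, plates stood 30 min at room temperature. Third, DTNB and acetylthiocholine were added, followed by 10 min at room temperature and colorimetric detection.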
(Quantitative high-throughput screening tests each substance at several concentrations.)

For assay [3] the target is unchanged. In words: Acetylcholinesterase (AChE) small molecule antagonists: enzyme-based qHTS assay with human liver microsomes (AID 1347399). Note: nearly all actives have a fitted effect of over 60% in size. To be noted: Potency: qHTS inhibition; outcome: qHTS inhibition. The method in brief:
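Recombinant human AChE (50 mU/mL in the enzyme mix) and human liver microsomes (0.25 mg/mL final) were preincubated with compound and NADPH (0.25 mg/mL final) for 30 min at 37 C. Acetylthiocholine/DTNB was then added; thiocholine was read colorimetrically after 10 min at room temperature.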

The target is the same in assay [4]. The experiment in a line: Acetylcholinesterase (AChE) small molecule antagonists: fluorescence cell-based qHTS assay (AID 1347398). Note: nearly all actives have a fitted effect of over 50% in size. Note: potency is the fitted concentration of half-maximal effect. The note with it: Potency: AChE activity; outcome: AChE activity. A digest of the protocol:
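Homogeneous quantitative HTS format. SH-SY5Y cells seeded at 2,000 per well settle overnight at 37 C. Compound pretreatment runs 30 min (37 C, 5% CO2); substrate/probe mix then reacts 40 min at RT before reading 490/520 nm.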
% is set by controls: 0 for no effect and ±100 for the full control effect.

Consider `Cc1ccc([N+](=O)[O-])cc1Cl`, for which the Potency entry in assay [1], in assay [2] and in assay [3] was “inactive” throughout.

Take `CCCCN(CCCC)CC(O)c1cc(Cl)cc2c1-c1ccc(Cl)cc1/C2=C/c1ccc(Cl)cc1` (stereo not given): the Potency result in assay [1], in assay [2] and in assay [3] was “inactive” throughout.

In the case of `CCCCCCCCOC(=O)c1cc(O)c(O)c(O)c1`, the Potency result in assay [1], in assay [4] and in assay [3] was “inactive” throughout.

On to `COc1cc(C(=O)NC2CCN(C)CC2)ccc1Nc1ncc2c(n1)N(C1CCCC1)CC(F)(F)C(=O)N2C`, for which the Potency in assay [1] is 32.6 µM (active); in assay [4], 11.6 µM (active). In addition, in assay [3], the Potency entry was “inactive”.

`O=C1CCc2cc(OCCCCc3nnnn3C3CCCCC3)ccc2N1`: the Potency in assay [1] was 24.5 µM (active). Moreover, the Potency result in assay [2] and in assay [3] was “inactive” each time.

Regarding `COc1cc(S(=O)(=O)O)c(C)cc1N=Nc1c(O)ccc2cc(S(=O)(=O)O)ccc12`, the Potency entry in assay [1], in assay [2] and in assay [3] was “inactive” throughout.

On to `CC(C)CCCCCCCCCCCCCCC(=O)O`, for which the Potency entry in assay [1], in assay [4] and in assay [3] was “inactive” throughout.

With `O=C(Nc1ccc2c(O)c(N=Nc3ccc(N=Nc4ccc(S(=O)(=O)O)cc4)cc3)c(S(=O)(=O)O)cc2c1)c1ccccc1`, the Potency result in assay [1], in assay [2] and in assay [3] was “inactive” each time.

With `Cc1c(C)n(Cc2ccccc2)c2ccc(C(=O)OCCN(C)C)cc12`, the Potency entry in assay [1] and in assay [3] was “inactive” throughout. Further, in assay [4], the Potency was 13.8 µM (active).

Take `CCC(C)(CCC(C)C)C(=O)O` (stereo not given): the Potency result in assay [1], in assay [2] and in assay [3] was “inactive” in each case.

Turning to `CC1CCCCN1CCCOC(=O)c1ccc(OC2CCCCC2)cc1` (stereo not given), the Potency in assay [1] is 17.4 µM (active); in assay [4] it was 12.3 µM (active). The Potency result in assay [3] was “inactive”.

Consider `O=C(O)c1cc(O)c2ccccc2c1O`, for which the Potency entry in assay [1], in assay [2] and in assay [3] was “inactive” in each case.

On to `CC(C)NCC(O)c1ccc2ccccc2c1` (stereo not given), for which the Potency result in assay [1], in assay [2] and in assay [3] was “inactive” in each case.

Turning to `CC1(C)CCC(C)(C)c2cc(NC(=O)c3ccc(C(=O)O)cc3)ccc21`, the Potency result in assay [1], in assay [2] and in assay [3] was “inactive” throughout.

Regarding `O=C(O)COc1ccc2ccccc2c1`, the Potency entry in assay [1], in assay [4] and in assay [3] was “inactive” each time.

Regarding `CC1C2CC(CC2C2CCCC(O)C2)C1(C)C` (stereo not given), the Potency entry in assay [1], in assay [4] and in assay [3] was “inactive” in each case.

`CCCOC(C(=O)OC1CCN(C)CC1)(c1ccccc1)c1ccccc1`: the Potency entry in assay [1], in assay [2] and in assay [3] was “inactive” in each case.

Take `C[C@H](CCC(=O)O)[C@H]1CC[C@H]2[C@@H]3C(=O)C[C@@H]4CC(=O)CC[C@]4(C)[C@H]3CC(=O)[C@]12C`: the Potency result in assay [1] and in assay [4] was “inactive” in each case.

As to `Cc1ncc([C@@H](CCCCCCc2ccc3c(n2)NCCC3)CC(=O)O)cn1`, the Potency in assay [1] is 56.4 µM (active). For the same molecule, the Potency result in assay [2] and in assay [3] was “inactive” each time.

As to `O=S1(=O)CC(Cl)(Cl)C(Cl)(Cl)C1`, the Potency in assay [1] is 71 µM (active). Further, in assay [4], the Potency entry is “inactive”.

As to `CCOc1ccc2nc3cc(N)ccc3c(N)c2c1`, the Potency in assay [1] was 17.4 µM (active); in assay [4] it was 13.8 µM (active). In addition, in assay [3], the Potency entry is “inactive”.

In the case of `CCCCCCCCCCCCOCCOS(=O)(=O)O`, the Potency entry in assay [1], in assay [4] and in assay [3] was “inactive” in each case.

Turning to `O=S(=O)(c1ccc(OCc2ccccc2)cc1)c1ccccc1O`, the Potency result in assay [1], in assay [4] and in assay [3] was “inactive” throughout.

Take `CCN(CC)c1ccc(N)cc1`: the Potency in assay [1] and in assay [4] was 32.6 µM (active) throughout. Moreover, the Potency result in assay [3] is “inactive”.

With `O=C(c1ccccc1)C1CCCCC1`, the Potency result in assay [1], in assay [4] and in assay [3] was “inactive” each time.

As to `CCCCCCOC(=O)CCCCC`, the Potency result in assay [1], in assay [4] and in assay [3] was “inactive” in each case.

As for `CCCCC/C=C\C/C=C\CCCCCCCC(=O)NC(C)c1ccccc1` (stereo not given), the Potency result in assay [1], in assay [4] and in assay [3] was “inactive” throughout.

`CN(C)CCOc1ccc(/C(=C(/CCCl)c2ccccc2)c2ccccc2)cc1`: the Potency result in assay [1], in assay [4] and in assay [3] was “inactive” in each case.

`Cc1nc2ccccn2c(=O)c1CCN1CCC(C(=O)c2ccc(F)cc2)CC1`: the Potency in assay [1] was 24.5 µM (active); in assay [4], 7.76 µM (active). Further, in assay [3], the Potency entry is “inactive”.

As for `CCCCCCCCCOC(=O)c1ccc(O)cc1`, the Potency result in assay [1], in assay [4] and in assay [3] was “inactive” throughout.

Regarding `CNc1ccc(O)cc1`, the Potency in assay [1] is 22.4 µM (active); in assay [4], 31.7 µM (active). In assay [3], the Potency entry is “inactive”.

On to `O=C1NCCN1CCN1CCC(c2cn(-c3ccc(F)cc3)c3ccc(Cl)cc23)CC1`, for which the Potency result in assay [1] and in assay [3] was “inactive” throughout. Besides, in assay [4], the Potency was 24.5 µM (active).

Turning to `O=C1c2ccccc2C(=O)c2cc(Cl)ccc21`, in assay [1], the activity, negative = inhibition is -0.634% [at 10.5 µM]. Further, the figures for the activity change, negative = inhibition in assay [4] and in assay [3] were 0% [at 10.5 µM] and 0.0166% [at 10.5 µM], respectively.

For the molecule `CC(=O)O[C@H]1C[C@@H]2CC[C@@H]3[C@H](CC[C@@]4(C)[C@H]3C[C@H]([N+]3(C)CCCCC3)[C@@H]4OC(C)=O)[C@@]2(C)C[C@@H]1N1CCCCC1`, the Potency is 17.4 µM (active) in assay [1] and 6.92 µM (active) in assay [4]. For the same molecule, the Potency result in assay [3] was “inactive”.

These data come from PubChem BioAssay (Tox21).
